Laboratory results taken from the supplement of paper PMC6279402.
Where a name gives a salt, the structure may show the parent alone. ± gives the standard deviation of the averaged measurements.

Test system: A549
Assay: relative viability (normalised to negative control = 1, bortezomib = 0) (fraction); higher = less cytotoxic
Conditions: inflammatory serum-free RHB-A with cytokines + LPS, 5 d + 24 h CellTiter-Blue
[1] = compound 30 nM, GSK126 pretreatment: 5 uM GSK126
[2] = compound 30 nM, GSK126 pretreatment: none (vehicle)
[3] = compound 300 nM, GSK126 pretreatment: 5 uM GSK126
[4] = compound 300 nM, GSK126 pretreatment: none (vehicle)

Compound: C#CCC(Cc1cnc2nc(N)nc(N)c2n1)c1ccc(C(=O)N[C@@H](CCC(=O)O)C(=O)O)cc1 (stereo not given in full) [pralatrexate]
- relative viability [1]: 0.878 ± 0.027
- relative viability [2]: 0.859 ± 0.075
- relative viability [3]: 0.765 ± 0.068
- relative viability [4]: 0.896 ± 0.06

Compound: Cc1nc(NC(=O)N2CCC[C@H]2C(N)=O)sc1-c1csc(C(C)(C)C)n1
- relative viability [1]: 0.809 ± 0.045
- relative viability [2]: 0.869 ± 0.085
- relative viability [3]: 0.704 ± 0.044
- relative viability [4]: 0.784 ± 0.059

Compound: COc1nc(N)nc2c1ncn2[C@@H]1O[C@H](CO)[C@@H](O)[C@@H]1O [Nelarabine]
- relative viability [1]: 0.838 ± 0.12
- relative viability [2]: 0.875 ± 0.13
- relative viability [3]: 0.96 ± 0.16
- relative viability [4]: 0.956 ± 0.14

Compound: O=C(O)C1(C(=O)O)CCC1.[NH2-].[NH2-].[Pt+2] [Carboplatin]
- relative viability [1]: 0.75 ± 0.042
- relative viability [2]: 0.748 ± 0.059
- relative viability [3]: 0.742 ± 0.048
- relative viability [4]: 0.812 ± 0.0056

Compound: COC(=O)Nc1ccc(-c2nc(N3CCOCC3)c3cnn(C4CCN(C(=O)OC)CC4)c3n2)cc1
- relative viability [1]: 0.691 ± 0.035
- relative viability [2]: 0.715 ± 0.019
- relative viability [3]: 0.489 ± 0.036
- relative viability [4]: 0.588 ± 0.04

Compound: O=C(Nc1cccc(Cl)c1)Nc1ncc(CCNc2ncnc3ccsc23)s1 [SNS-314 Mesylate]
- relative viability [1]: 0.763 ± 0.13
- relative viability [2]: 0.639 ± 0.054
- relative viability [3]: 0.689 ± 0.16
- relative viability [4]: 0.505 ± 0.1

Compound: CC[C@]1(O)C[C@@H]2CN(CCc3c([nH]c4ccccc34)[C@@](C(=O)OC)(c3cc4c(cc3OC)N(C)[C@H]3[C@@](O)(C(=O)OC)[C@H](OC(C)=O)[C@]5(CC)C=CCN6CC[C@]43[C@@H]65)C2)C1 [Vinblastine sulfate salt; Vinblastine sulfate]
- relative viability [1]: 0.447 ± 0.011
- relative viability [2]: 0.286 ± 0.039
- relative viability [3]: 0.277 ± 0.024
- relative viability [4]: 0.255 ± 0.022

Compound: Cc1ccc(NC(=O)c2cccc(N(C)C)c2)cc1NC(=O)c1ccc(O)cc1
- relative viability [1]: 0.965 ± 0.086
- relative viability [2]: 1.02 ± 0.11
- relative viability [3]: 1.19 ± 0.13
- relative viability [4]: 1.15 ± 0.042

Compound: CC1(COc2ccc3c(c2)ncn3-c2ccc3cccc(N4CCC(N)CC4)c3n2)COC1
- relative viability [1]: 0.986 ± 0.081
- relative viability [2]: 0.966 ± 0.12
- relative viability [3]: 1.3 ± 0.087
- relative viability [4]: 1.34 ± 0.12

Compound: Fc1cc(-c2cccc3ncc(-c4cnn(C5CCNCC5)c4)nc23)cc(F)c1CN1CCOCC1
- relative viability [1]: 0.927 ± 0.076
- relative viability [2]: 0.889 ± 0.13
- relative viability [3]: 1.11 ± 0.12
- relative viability [4]: 1.05 ± 0.15

Compound: CC(C)(C)Cn1c(N)nc2ccc(-c3[nH]c(C(C)(C)C)nc3-c3ccc(F)cc3)nc21
- relative viability [1]: 1.11 ± 0.14
- relative viability [2]: 0.933 ± 0.21
- relative viability [3]: 1.25 ± 0.16
- relative viability [4]: 1.15 ± 0.18

Compound: Cn1c(=O)n(-c2ccc(C(C)(C)C#N)cc2)c2c3cc(-c4cnc5ccccc5c4)ccc3ncc21
- relative viability [1]: 0.581 ± 0.063
- relative viability [2]: 0.624 ± 0.034
- relative viability [3]: 0.209 ± 0.0083
- relative viability [4]: 0.21 ± 0.0091

Compound: N#Cc1c(O)c2c(-c3ccc(-c4ccccc4O)cc3)csc2[nH]c1=O
- relative viability [1]: 0.86 ± 0.15
- relative viability [2]: 0.937 ± 0.13
- relative viability [3]: 0.938 ± 0.18
- relative viability [4]: 0.942 ± 0.11

Compound: O=C(NOC[C@H](O)CO)c1ccc(F)c(F)c1Nc1ccc(I)cc1F
- relative viability [1]: 0.213 ± 0.035
- relative viability [2]: 0.291 ± 0.011
- relative viability [3]: 0.108 ± 0.017
- relative viability [4]: 0.112 ± 0.0091

Compound: CO[C@H]1C(=O)[C@]2(C)[C@@H](OC)C[C@H]3OC[C@@]3(OC(C)=O)[C@H]2[C@H](OC(=O)c2ccccc2)[C@]2(O)C[C@H](OC(=O)[C@H](O)[C@@H](NC(=O)OC(C)(C)C)c3ccccc3)C(C)=C1C2(C)C [Cabazitaxel]
- relative viability [1]: 0.487 ± 0.065
- relative viability [2]: 0.349 ± 0.054
- relative viability [3]: 0.541 ± 0.061
- relative viability [4]: 0.421 ± 0.077

Compound: FC(F)c1nc2ccccc2n1-c1nc(N2CCOCC2)nc(N2CCOCC2)n1
- relative viability [1]: 0.684 ± 0.12
- relative viability [2]: 0.738 ± 0.044
- relative viability [3]: 0.321 ± 0.1
- relative viability [4]: 0.395 ± 0.033

Compound: C#Cc1cccc(Nc2ncnc3cc(OCCOC)c(OCCOC)cc23)c1
- relative viability [1]: 0.81 ± 0.083
- relative viability [2]: 0.823 ± 0.12
- relative viability [3]: 0.448 ± 0.041
- relative viability [4]: 0.494 ± 0.031

Compound: CNC(=O)Nc1ccc(-c2nc(N3CC4CCC(C3)O4)c3cnn(C4CCC5(CC4)OCCO5)c3n2)cc1
- relative viability [1]: 0.424 ± 0.074
- relative viability [2]: 0.432 ± 0.012
- relative viability [3]: 0.226 ± 0.011
- relative viability [4]: 0.237 ± 0.035

Compound: Cn1c(=O)c(F)c(Nc2ccc(I)cc2F)c2c(=O)n(C[C@@H](O)CO)cnc21
- relative viability [1]: 0.156 ± 0.017
- relative viability [2]: 0.1847 ± 0.0015
- relative viability [3]: 0.0544 ± 0.0097
- relative viability [4]: 0.0397 ± 0.0058

Compound: COc1cc2nccc(Oc3ccc(NC(=O)Nc4cc(C)on4)c(Cl)c3)c2cc1OC [AV-951(Tivozanib)]
- relative viability [1]: 0.919 ± 0.12
- relative viability [2]: 0.927 ± 0.12
- relative viability [3]: 1.1 ± 0.11
- relative viability [4]: 1.18 ± 0.18

Compound: CNC(=O)c1cc(Oc2ccc(NC(=O)Nc3cc(C(C)(C)C)nn3-c3ccc4ncccc4c3)c(F)c2)ccn1 [DCC-2036 (Rebastinib)]
- relative viability [1]: 1.37 ± 0.1
- relative viability [2]: 1.35 ± 0.12
- relative viability [3]: 1.48 ± 0.067
- relative viability [4]: 1.57 ± 0.06

Compound: COc1cc(OC)c(/C=C/S(=O)(=O)Cc2ccc(OC)c(NCC(=O)O)c2)c(OC)c1
- relative viability [1]: 0.4 ± 0.058
- relative viability [2]: 0.303 ± 0.018
- relative viability [3]: 0.352 ± 0.015
- relative viability [4]: 0.245 ± 0.035

Compound: O=C1CCC(N2C(=O)c3ccccc3C2=O)C(=O)N1 (stereo not given)
- relative viability [1]: 0.862 ± 0.17
- relative viability [2]: 0.862 ± 0.13
- relative viability [3]: 0.865 ± 0.06
- relative viability [4]: 0.87 ± 0.034

Compound: CCN(CC)CCNC(=O)c1c(C)[nH]c(/C=C2\C(=O)Nc3ccc(F)cc32)c1C [Sunitinib; Sunitinib Malate; Sunitinib (free base)]
- relative viability [1]: 0.842 ± 0.03
- relative viability [2]: 0.832 ± 0.046
- relative viability [3]: 0.896 ± 0.067
- relative viability [4]: 0.939 ± 0.097

Compound: O=C1NC(=O)/C(=C\c2ccc3nccnc3c2)S1
- relative viability [1]: 0.877 ± 0.1
- relative viability [2]: 0.854 ± 0.032
- relative viability [3]: 0.915 ± 0.14
- relative viability [4]: 0.946 ± 0.17

Compound: O=C(O)c1ccc2c(c1)nc(Nc1cccc(Cl)c1)c1ccncc12
- relative viability [1]: 0.707 ± 0.14
- relative viability [2]: 0.761 ± 0.04
- relative viability [3]: 0.728 ± 0.11
- relative viability [4]: 0.839 ± 0.12

Compound: Cc1cc(Nc2nc(N[C@@H](C)c3ncc(F)cn3)ncc2Cl)[nH]n1
- relative viability [1]: 0.912 ± 0.1
- relative viability [2]: 0.872 ± 0.08
- relative viability [3]: 1.15 ± 0.076
- relative viability [4]: 1.13 ± 0.017

Compound: O=C(Cc1ccc(-c2ccc(OCCN3CCOCC3)cc2)cn1)NCc1ccccc1
- relative viability [1]: 0.319 ± 0.065
- relative viability [2]: 0.211 ± 0.026
- relative viability [3]: 0.388 ± 0.049
- relative viability [4]: 0.248 ± 0.05

Compound: Nc1ncn([C@@H]2O[C@H](CO)[C@@H](O)[C@H]2O)c(=O)n1 [Azacitidine; 5-azacytidine]
- relative viability [1]: 0.841 ± 0.27
- relative viability [2]: 0.854 ± 0.13
- relative viability [3]: 0.903 ± 0.15
- relative viability [4]: 0.996 ± 0.13

Compound: CCN(CC)CCCC(C)Nc1c2ccc(Cl)cc2nc2ccc(OC)cc12 (stereo not given)
- relative viability [1]: 0.836 ± 0.066
- relative viability [2]: 0.847 ± 0.051
- relative viability [3]: 1.02 ± 0.091
- relative viability [4]: 1.02 ± 0.11
